Compound activity (PubChem BioAssay)
Only some compounds are listed: those with a hit (about 7.3% of all), similar ones and a draw of the others.
HCV inh: blocks hepatitis C virus; Huh7.5.1 HCVcc-Cre infection, luciferase reporter, 44 h; Potency, µM (titrated, usually from 41.8 µM), for the others: at the top dose activity change, negative = inhibition, hits mostly inhibitors; 340,000 compounds, 3.4% hits; also: potency is read from the fitted curve at half-maximal effect
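Cells (1,000/well) were plated 4 h before compound, then infected with HCVcc-Cre virus (~0.5 moi). After 44 h further culture, infection was read as luciferase luminescence following a 15 min substrate incubation at room temperature.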
FMDV antiviral: blocks foot and mouth disease virus. Potency, µM (top dose mostly 57.9 µM), inactives show at the highest dose activity change, negative = inhibition, actives largely listed as inhibitors. FMDV antiviral cell-based qHTS. AID 1159524. 410,000 compounds, 1.2% hits; calls by dose curve; tested in HEK293T cells; also: read-out not given here; potency is read from the fitted curve at half-maximal effect; nearly all actives have a fitted effect of over 45% in size
AmpC no deterg: AmpC beta-lactamase inhibition without detergent. P00811. AmpC nitrocefin hydrolysis, absorbance 480 nm, 0.0001% Triton. Potency, µM (series often up to 57.1 µM), for the others: at the top dose activity change, negative = inhibition, usual class: inhibitors. 330,000 compounds, 0.52% hits;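 also: potency is read from the fitted curve at half-maximal effect; plate controls were no compound for no effect and no enzyme for full effect; nearly all actives have a fitted effect of over 20% in size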
Target sequence (P00811 whole entry, looked up): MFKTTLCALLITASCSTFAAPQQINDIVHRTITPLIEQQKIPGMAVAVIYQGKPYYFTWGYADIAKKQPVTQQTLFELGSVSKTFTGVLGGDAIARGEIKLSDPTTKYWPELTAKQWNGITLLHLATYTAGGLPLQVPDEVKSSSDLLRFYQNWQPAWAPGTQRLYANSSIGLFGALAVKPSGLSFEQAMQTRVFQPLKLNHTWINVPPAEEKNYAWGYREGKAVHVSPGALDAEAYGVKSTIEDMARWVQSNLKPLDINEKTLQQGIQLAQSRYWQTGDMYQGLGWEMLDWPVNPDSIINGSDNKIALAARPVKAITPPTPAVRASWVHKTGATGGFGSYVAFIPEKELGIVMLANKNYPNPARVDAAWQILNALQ
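20 mM phosphate pH 7.0 + 0.01% (detergent screen) or 0.0001% Triton X-100; 5.3 nM AmpC reagent; cpd preinc 15 min RT; nitrocefin (800 uM stock) to start; A480 q20 s × 4 min; Activity was normalised to no-enzyme and no-compound control wells.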
AmpC detergent: blocks E. coli AmpC beta-lactamase in detergent assay | AID 485294 | Potency, µM (doses to about 114 µM), for the others: at the highest dose activity change, negative = inhibition, most hits filed as inhibitors | P00811 | 370,000 compounds, 0.041% hits | AmpC hydrolysis of nitrocefin, absorbance 480 nm, 0.01% Triton;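 also: potency is read from the fitted curve at half-maximal effect; 0% = no-compound wells and -100% = no-enzyme wells; nearly all actives have a fitted effect of over 25% in size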
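20 mM phosphate pH 7.0 + 0.01% (detergent screen) or 0.0001% Triton X-100; 5.3 nM AmpC reagent; cpd preinc 15 min RT; nitrocefin (800 uM stock) to start; A480 q20 s × 4 min; Activity was normalised to no-enzyme and no-compound control wells.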
HCMV inh: inhibitors of human cytomegalovirus. activity change, negative = inhibition, % at 57.5 µM. HFF cells, HCMV-luciferase reporter, 72 h; hits give low values. 410,000 compounds, 4.5% hits; in the data active = activity change below about -60%; inconclusive = no clear call, values can overlap the other calls; inactive = above about -39%
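Inhibition of viral replication was scored as loss of reporter luminescence in HFFs infected with HCMV-luciferase (MOI 1 PFU/cell) for 72 h; compounds tested at 2 doses, normalized to buffer and Salinomycin controls.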
An asterisk follows results filed as active; ? = inconclusive; nt = not tested or not shown; [ ] = dose if it differs, or a comment. Unless noted, calls follow the shape of the dose curve; as a rule, active = well fitted curve in the direction sought with a large enough effect; inconclusive = small, poorly fitted or top-dose-only effect, or another doubt; inactive = no such curve, though single readings can be large; an effect the other way counts as inactive or inconclusive. Unless noted, % is scaled to controls: 0 for no effect and ±100 for the full control effect.

SMILES	HCV inh	FMDV antiviral	AmpC no deterg	AmpC detergent	HCMV inh
O=C(NCCc1ccc(F)cc1)Nc1ccccc1Cl	-14%	3%	-30%	1%	-63*
Cn1cc(C(=O)c2ccc(Cl)cc2Cl)cc1C(=O)N/N=C(\N)COc1ccc(Cl)cc1	13µM*	?	-38%	-1%	0
COc1ccc(-c2c[n+]3c(n2-c2ccccc2)SCC3)cc1OC	3%	-8%	-14%[11.4 µM]	-8%	?
COc1ccc(-n2c(=O)c3sc4ccccc4c3n(CC(=O)N3CCCC3)c2=O)cc1	nt	0%	nt	6%	-13
CCOc1cc(Br)cc(/C=C2\SC(=Nc3ccccc3)NC2=O)c1O	?	0%	-40%	-8%	-84*
O=c1[nH]c2ccccc2n1CCCN1CCC(n2c(=O)[nH]c3cc(Cl)ccc32)CC1	?	?	2%	-13%	-79*
CCC1CCCCN1CCCNC(=O)c1cc2c(Cl)nc3ccc(C)cc3c2s1 (stereo not drawn)	nt	-20%	nt	10%	-106*
O=S(=O)(c1ccccc1)c1nc(-c2cccs2)oc1N1CCCCC1	nt	21%	nt	-2%	26
COC(=O)c1ccc(COc2ccc(-c3nn[nH]n3)cc2)cc1	7%	13%	-14%	2%	-107*
S=c1[nH]nc(-c2ccccc2)n1/N=C/C=C/c1ccco1	6%	-1%	-56%	-13%	25
Cc1ccc(C)c(NC(=O)/C(C#N)=C/c2cn(CC(=O)NCc3ccco3)c3ccccc23)c1	?	-8%	-12%	?	-100*
COc1ccc(Cl)cc1C(=O)NCCN(C)C	3%	22%	-18%	3%	20
CCCN1C(=O)S/C(=C\c2ccc(N3CCOCC3)o2)C1=O	-20%	4%	35%	10%	25
CCN(C)C1CN(Cc2cn(Cc3ccccc3)nn2)S(=O)(=O)C1 (stereo not drawn)	nt	-15%	nt	nt	14
O=C(Nc1cccc(C(=O)O)c1)/C(=C/c1ccc([N+](=O)[O-])cc1)NC(=O)c1ccccc1	12%	-17%	-18%	-2%	24
O=C(COc1ccc2c3c(c(=O)oc2c1)CCCC3)N1CCN(c2ccc(F)cc2)CC1	10µM*	-26%	-13%	2%	0
CC(Oc1cccc(Cl)c1)C(=O)Nc1cc(S(=O)(=O)N2CCOCC2)ccc1N1CCCCC1 (stereo not drawn)	22µM*	?	61%	?	-36
CCCCOc1ccccc1NC(=O)c1ccco1	?	-6%	?	-8%	-4
CCOc1ccccc1C1C2=C(COC2=O)Nc2cc3c(cc21)OCO3 (stereo not drawn)	?	0%	-37%	10%	-94*
COc1ccccc1NS(=O)(=O)c1ccc(C)c(C(=O)NC2=NCCS2)c1	-11%	-6%	-38%	-19%	-13
CC(=O)Nc1cccc(-c2ccnc3c2CC(C)(C(=O)Nc2ccc4c(c2)OCO4)O3)c1 (stereo not drawn)	nt	-16%	nt	nt	-79*
Cc1ccccc1-n1c(SCC(=O)Nc2ccccc2)nc2nc3c(cc2c1=O)CCCC3	?	-18%	-10%	-8%	-80*
O=C(N=C1SC2CS(=O)(=O)CC2N1c1cc(Cl)ccc1Cl)C1CCCO1 (stereo not drawn)	18%	-13%	1%	-2%	-5
COCC(=O)N1CCC2(CC1)CN(Cc1cc(C(F)(F)F)cc(C(F)(F)F)c1)C2	nt	-1%	nt	nt	nt
O=C(Nc1cccc(F)c1)C1CCN(c2nnnn2-c2ccccc2)CC1	-20%	18µM*	-6%	-7%	-11
SMILES	HCV inh	FMDV antiviral	AmpC no deterg	AmpC detergent	HCMV inh
CC(=O)Nc1ccc(S(=O)(=O)c2ccnc3cc(Cl)ccc23)cc1	nt	32µM*	nt	nt	-83*
CCCCCCSc1cccc(-c2nc3ccc(C)cn3c2NCc2ccccc2)c1	3%	?	-7%	-2%	28
O=C(Nc1ccc2ccccc2c1)c1cn(-c2ccccc2)nc1-c1cccs1	?	0%	-55%	-6%	-60*
CCCN1C(=O)COc2ccc(C(=O)c3ccccc3C(=O)O)cc21	10%	2%	-12%	-6%	-14
CCOc1ccccc1NC(=O)CSC1=Nc2ccccc2C2=NC(CC(=O)NCc3ccc4c(c3)OCO4)C(=O)N12 (stereo not drawn)	nt	-18%	nt	5%	18
O=C(Nc1ccc(F)cc1F)N1CCCN(c2ccc([N+](=O)[O-])cn2)CC1	?	?	-21%	5%	?
CC1(C)Cc2ccccc2-c2nnc(SCC(=O)Nc3nc4ccccc4s3)n21	-2%	?	-2%	2%	-83*
Cc1nc2c3ccccc3nc(SCC(=O)c3ccc(Cl)cc3)n2n1	25µM*	?	1%	-11%	-40
Cn1c(CN2CCCC2)nc2cc(NC(=O)c3ccc(Cl)cc3)ccc21	?	0%	158%	3%	-73*
Cc1ccc(Oc2nnc(-c3ccccc3)c3ccccc23)cc1	35µM*	3%	-16%	-16%	-37
CO[C@H]1[C@H](NC(=O)c2ccsc2)c2ccccc2C12CCN(Cc1cccc3ncccc13)CC2	nt	-17%	nt	nt	nt
O=C(Nc1ccc2nn(-c3ccc(F)cc3)nc2c1)c1cccc2c(Cl)cccc12	nt	0%	nt	-2%	13
COC(=O)C(c1ccccc1)(c1cn(C)c2ccccc12)C(Nc1ccccc1)c1ccc(C)cc1 (stereo not drawn)	nt	nt	nt	nt	-11
COc1cccc(C(=O)N(Cc2cc3ccc(C)cc3nc2N(C)C)C2CC2)c1OC	nt	-11%	nt	nt	nt
CC(C)Cn1cc(NC(=O)NCc2cccc(Cl)c2)c2ccccc2c1=O	nt	-18%	nt	13%	-13
O=c1c2ccccc2cnn1-c1nc2ccccc2[nH]1	9%	1.8µM*	-27%	3%	-92*
Cc1cc(C)c(NC(=O)c2ccc3c(c2)NC(=O)C(C)S3)c(C)c1 (stereo not drawn)	?	?	-29%	-3%	-29
COc1ccc(NS(=O)(=O)c2cc(NC(=O)C3CC3)ccc2N2CCOCC2)cc1	-24%	95%	-35%	-17%	?
Cn1cc(CNC(=O)c2cc(COc3ccc4c(c3)CCCC4)on2)cn1	-22%	-23%	126%	?	-4
CCc1ccc2nc(N(CCCN(C)C)C(=O)c3ccc(S(=O)(=O)N4CCCC4)cc3)sc2c1	?	-7%	199%	-2%	-36
O=C(CNC(=O)c1ccc(Br)cc1)N/N=C/c1ccc[nH]1	2.5µM*	-21%	-47%	-5%	7
CC(C)(O)C#Cc1ccc(C(=O)N2CCN(c3ccccc3)CC2)cc1	7%	0%	0%	-3%	-18
Cc1ccc(-c2c[n+]3c(n2-c2ccccc2)SCC3)cc1	?	?	-15%	-1%	-73*
